# Data taken from the supplement of paper PMC6555819.
# Assays:
# Test in all cases: PBM binding z-score (relative to random genomic background probes); higher = stronger binding; sequences stand for … in GC…GCGATTGACAGCGTAGAATGAAGG
# [1] = system: FXR:RXRa (NR concentration 270 nM, RXRa partner concentration 90 nM)
# In short: (§1)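 On custom Agilent 4×180K arrays, double-stranded probes with 34-nt variable regions carried direct-repeat seeds, single-nucleotide variants, half-site ablations or random human genomic background. Ligand-free nuclear receptor dimers were applied for 1 h, and binding was read with antibodies against each partner (one per run). Binding z-scores come from regression-normalized fluorescence, with the random background probes as reference.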
# [2] = system: LXRa:RXRa (NR concentration 270 nM, RXRa partner concentration 90 nM)
# In short: as §1
# [3] = system: LXRa homodimer (NR concentration 270 nM)
# In short: as §1
# [4] = system: LXRb:RXRa (NR concentration 270 nM, RXRa partner concentration 90 nM)
# In short: as §1
# [5] = system: LXRb homodimer (NR concentration 270 nM)
# In short: as §1
# [6] = system: PPARa:RXRa (NR concentration 270 nM, RXRa partner concentration 90 nM)
# In short: as §1
# [7] = system: PPARg:RXRa (NR concentration 180 nM, RXRa partner concentration 90 nM)
# In short: as §1
# [8] = system: PPARg:RXRa 270nM:90nM, anti-RXR (NR concentration 270 nM, RXRa partner concentration 90 nM)
# In short: as §1
# [9] = system: PPARg:RXRa 30nM:10nM, anti-RXR (NR concentration 30 nM, RXRa partner concentration 10 nM)
# In short: as §1
# [10] = system: PPARg:RXRa 90nM:30nM, anti-RXR (NR concentration 90 nM, RXRa partner concentration 30 nM)
# In short: as §1
# [11] = system: PPARg:RXRa DBDmut IVT, anti-RXR (DBD mutation: RXRa K156A/R161A, NR concentration 270 nM, RXRa partner concentration 90 nM)
# In short: as §1
# [12] = system: PPARg:RXRa IVT, anti-PPARg (NR concentration 270 nM, RXRa partner concentration 90 nM)
# In short: as §1
# [13] = system: PPARg DBDmut:RXRa IVT, anti-PPARg (DBD mutation: PPARg1 K132A/R137A, NR concentration 270 nM, RXRa partner concentration 90 nM)
# In short: as §1
# [14] = system: PPARg DBDmut IVT, anti-PPARg (DBD mutation: PPARg1 K132A/R137A, NR concentration 270 nM)
# In short: as §1
# [15] = system: PPARg homodimer (NR concentration 180 nM)
# In short: as §1
# [16] = system: PXR:RXRa (NR concentration 270 nM, RXRa partner concentration 90 nM)
# In short: as §1
# [17] = system: PXR homodimer (NR concentration 270 nM)
# In short: as §1
# [18] = system: RARa:RXR (NR concentration 270 nM, RXRa partner concentration 90 nM)
# In short: as §1
# [19] = system: RARa homodimer (NR concentration 270 nM)
# In short: as §1
# [20] = system: RARb:RXRa (NR concentration 270 nM, RXRa partner concentration 90 nM)
# In short: as §1
Sequence,PBM binding z-score [1],PBM binding z-score [2],PBM binding z-score [3],PBM binding z-score [4],PBM binding z-score [5],PBM binding z-score [6],PBM binding z-score [7],PBM binding z-score [8],PBM binding z-score [9],PBM binding z-score [10],PBM binding z-score [11],PBM binding z-score [12],PBM binding z-score [13],PBM binding z-score [14],PBM binding z-score [15],PBM binding z-score [16],PBM binding z-score [17],PBM binding z-score [18],PBM binding z-score [19],PBM binding z-score [20]
ATATGTTGGTTAGCTGGGGTCATTCAGACTAGGC,3.89,4.15,2.39,4.32,1.69,4.26,1.3,2.46,0.784,1.8,0.909,1.74,0.767,1.26,2.8,5.64,3.66,5.26,1.53,2.72
ACAGACAGGTGAGTGAAGGGAACTCAGCTGGACG,0.599,0.176,-0.538,-0.538,-0.387,-0.171,0.513,-0.458,-0.652,-0.465,0.124,0.352,-0.265,-0.714,-0.397,-0.572,-0.37,-0.456,-0.307,0.438
CCTACCGGGCCATTCAGAGGTCATTGATCATATG,3.15,4.65,6.83,4.07,0.358,3.77,1.05,2.26,0.311,1.27,0.333,1.62,-0.171,-0.538,2.87,5.36,2.87,5.57,0.404,3.29
ATCGAAGGGTCGTGAGGTGAGTATACAGAAAGGC,2.2,1.7,-0.107,1.58,0.162,3.34,1.74,1.77,0.78,1.23,-0.293,1.48,0.829,0.999,1.33,2,0.191,2.84,0.629,2.61
ATAGGTAGGTTAAGGGTCATTCAGGTTGGTTCGC,5.35,5.02,3.31,4.83,2.47,5.86,9.73,8.69,8.35,9.51,3.71,5.35,3.33,1.88,4.75,5.63,3.61,6.1,3.3,3.83
GCTATTTGTTGAAAGGGCAACCGAATGATTCTCG,0.484,0.768,0.386,0.834,0.261,1.37,0.764,1.88,0.957,1.46,0.563,0.804,0.209,0.611,1.53,0.686,0.462,1.01,1.45,1.98
GGAACCAGGGCATTCGAGTTGATAGCATGGCGAT,1.3,0.74,-0.0183,0.0646,0.153,1.69,0.973,0.862,-0.134,0.0636,3.39,2.91,-0.295,0.956,1.01,2.12,0.865,0.882,0.0816,1.72
AGAATGAGGGTATTAAGATCAGGGAATTGCGGTC,0.048,0.136,-0.107,-0.105,0.211,0.659,0.403,0.28,0.322,0.102,1.71,0.923,0.443,0.824,0.506,0.0196,0.451,0.253,0.44,0.4
CGAACTAGGTCAATGACAGGACAGTGAATAGTAA,2.8,2.36,0.289,1.59,0.0362,4.34,7.1,6.02,3.52,5.51,8.25,7.96,1.69,1.41,1.62,1.12,-0.0371,1.75,0.354,3.64
TTGAGTAGGTTACCAATGGGGCATTCAGCTTTCT,0.0857,1.41,-0.22,1.21,-0.0643,1.36,1.23,1.9,1.01,1.5,4.77,4.38,0.923,0.772,0.846,0.242,-0.056,0.279,0.0397,1.19
TAGCGTAGGTCATGCGGGCCAGTATAGTGTCGGC,4.01,3.6,0.172,2.19,-0.449,3.68,1.98,2.43,0.234,1.45,0.799,2.08,0.502,-0.521,0.769,2.18,-0.691,2.98,-0.473,3.77
AGAATCAGGTTAAGATCAGGGAAACAGAATACAT,0.729,0.662,0.295,0.799,0.474,1.68,1.18,1.05,0.692,0.624,2.26,2.1,1.36,1.33,1.01,0.297,1.14,0.552,1.62,1.1
CCGACTGGGGCAAACGTTACCATACTCAGTACGA,-0.264,-0.168,-0.00869,-0.27,-0.682,1.61,3.62,4.48,2.27,4.25,5.15,3.9,-0.175,-0.646,0.256,-0.42,-0.33,-0.168,-0.437,0.494
CCTTACAGGTCACTGACAGGTTATAGCATTTGGA,6.15,4.93,2.19,3.88,0.942,5.23,4.78,4.44,2.1,3.27,4.62,4.34,1.33,1.38,3.27,3.86,0.606,4.73,2.15,4.67
